Most compounds without a hit are left out; they make up all but 7.7% or so of the library.
HCMV antiviral: human cytomegalovirus inhibition; HFF cells, HCMV-luciferase reporter, 72 h; hits give low values; AID 1259415; actives 4.5% (n = 410,000); activity change, negative = inhibition, % at 57.5 µM; in the data active = activity change below about -60%; inconclusive = no clear call, values can overlap the other calls; inactive = above about -39%
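Screen run at 2 compound doses on HFFs infected with reporter HCMV, MOI 1 PFU/cell. Luciferase activity from cell lysates at 72 h post infection gave inhibition relative to buffer-only and Salinomycin wells.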
Giardia FBPA inh-1: inhibitors of Giardia lamblia fructose-1,6-bisphosphate aldolase; A8B2U2; purified Giardia FBPA; Potency, µM (top dose mostly 59.6 µM), for the others: top-dose activity, negative = inhibition, hits mostly inhibitors; actives 0.71% (n = 290,000); AID 2451; also: potency is read from the fitted curve at half-maximal effect; nearly all actives have a fitted effect of over 55% in size
Target sequence (A8B2U2 whole entry, looked up): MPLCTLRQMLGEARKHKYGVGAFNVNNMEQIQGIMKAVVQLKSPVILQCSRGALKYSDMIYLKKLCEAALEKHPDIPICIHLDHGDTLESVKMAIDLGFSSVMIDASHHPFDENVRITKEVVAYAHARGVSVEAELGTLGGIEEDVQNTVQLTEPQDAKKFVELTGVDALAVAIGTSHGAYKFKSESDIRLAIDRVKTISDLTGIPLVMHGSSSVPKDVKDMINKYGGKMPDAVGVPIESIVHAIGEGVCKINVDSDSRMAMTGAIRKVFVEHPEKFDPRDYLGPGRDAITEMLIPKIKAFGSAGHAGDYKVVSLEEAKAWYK
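40 nM FBPA preincubated 10 min at RT with compound (up to 57.5 uM final), then substrate plus GAPDH/TPI/NAD/arsenate coupling and diaphorase/resazurin added. Fluorescence read after 20 min at RT, 525/598 nm.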
FMDV inh: blocks foot and mouth disease virus. FMDV antiviral cell-based qHTS. Potency, µM (highest dose often 57.9 µM), inactives show at the top dose activity change, negative = inhibition, usual class: inhibitors. actives 1.2% (n = 410,000). AID 1159524; calls by dose curve; tested in HEK293T cells; also: read-out not given here; potency is read from the fitted curve at half-maximal effect; nearly all actives have a fitted effect of over 45% in size
Sm TGR inh: blocks Schistosoma mansoni thioredoxin glutathione reductase; Q962Y6; purified TGR, DTNB reduction, TNB absorbance 405 nm; Potency, µM (top dose mostly 114 µM), without a hit: top-dose activity change, negative = inhibition, usual class: inhibitors; actives 3% (n = 360,000); AID 485364; also: potency is read from the fitted curve at half-maximal effect; nearly all actives have a fitted effect of over 60% in size
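Kinetic colorimetric format: TGR-catalysed, NADPH-driven DTNB reduction monitored via TNB absorbance. Enzyme dispensed at 20 nM; compound exposure 15 min at room temperature before reaction start.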
TbPYK inhibitor: inhibitors of Trypanosoma brucei pyruvate kinase | actives 0.12% (n = 410,000) | AID 624173 | Potency, µM (top dose mostly 76.8 µM), inactives show at the top dose activity, negative = inhibition, hits mostly inhibitors | TbPYK enzyme, Kinase-Glo Plus ATP luminescence, 45 min | Q57TT1; also: potency is read from the fitted curve at half-maximal effect; nearly all actives have a fitted effect of over 50% in size
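Assay buffer: 50 mM TEA pH 7.2, 100 mM KCl, 10 mM MgCl2, 0.05% BSA, 0.01% Tween-20. Pyruvate kinase from T. brucei plus substrate met compound, then ADP (130 uM final). Luminescence was read post 45 min RT.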
RE007 growth inh: less growth of the S. pombe RE007 Vpr strain; S. pombe RE007 Vpr strain, BacTiter-Glo ATP luminescence, 24 h; actives 0.21% (n = 360,000); Potency, µM (highest dose often 92.2 µM), for inactives: at the highest dose activity change, negative = less growth, most hits filed as inhibitors; active = well fitted falling curve with a large enough effect; inconclusive = small, poorly fitted or top-dose-only effect; inactive = no such curve, though single readings can be large or run the other way; also: potency is read from the fitted curve at half-maximal effect; nearly all actives have a fitted effect of over 50% in size
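Fission yeast strain RE007, carrying one chromosomally integrated HIV-1 vpr copy, was seeded at OD 0.01 in PMG+AL medium with 23 nL pinned compound. After 24 h at 30 °C and 99% humidity, viability was read by BacTiter-Glo luminescence.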
Giardia growth: inhibitors of Giardia lamblia growth; shares compounds with Giardia FBPA inh-1; Giardia lamblia trophozoite growth inhibition; Potency, µM (highest dose often 57.5 µM), for the others: at the top dose activity change, negative = inhibition, most hits filed as inhibitors; actives 5% (n = 1,500); AID 2785;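 also: potency is read from the fitted curve at half-maximal effect; trophozoites exposed to compound for 48 h at 37 °C; nearly all actives have a fitted effect of over 70% in size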
Mammalian tox: counter-screen for Giardia aldolase inhibitors: mammalian cell toxicity; shares compounds with Giardia FBPA inh-1; mammalian cell viability counter-screen, qHTS; Potency, µM (top dose mostly 57.5 µM), for the others: top-dose viability change, negative = toxicity, actives largely listed as inhibitors; actives 4% (n = 1,500); AID 2786;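 also: Chinese hamster ovary cells used as mammalian cytotoxicity surrogate; viability measured as cellular ATP by luminescence; potency is read from the fitted curve at half-maximal effect; compound exposure lasted 48 h before reading; nearly all actives have a fitted effect of over 60% in size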
Giardia FBPA inh-2: confirmation of Giardia fructose-bisphosphate aldolase inhibitors | AID 2787 | Potency, µM (series often up to 57.5 µM), inactives show at the highest dose activity change, negative = inhibition, actives largely listed as inhibitors | shares compounds with Giardia FBPA inh-1 | actives 5% (n = 1,500) | purified Giardia aldolase enzyme activity, qHTS; also: potency is read from the fitted curve at half-maximal effect; nearly all actives have a fitted effect of over 45% in size
Rabbit FBPA inh: selectivity test for Giardia aldolase inhibitors: rabbit aldolase. AID 2794. actives 4% (n = 1,500). Potency, µM (series often up to 57.5 µM), without a hit: at the top dose activity, negative = inhibition, most hits filed as inhibitors. Rabbit muscle FBPA enzyme inhibition, selectivity counter-screen. shares compounds with Giardia FBPA inh-1; also: potency is read from the fitted curve at half-maximal effect; nearly all actives have a fitted effect of over 60% in size
Target sequence (P00883 whole entry, looked up): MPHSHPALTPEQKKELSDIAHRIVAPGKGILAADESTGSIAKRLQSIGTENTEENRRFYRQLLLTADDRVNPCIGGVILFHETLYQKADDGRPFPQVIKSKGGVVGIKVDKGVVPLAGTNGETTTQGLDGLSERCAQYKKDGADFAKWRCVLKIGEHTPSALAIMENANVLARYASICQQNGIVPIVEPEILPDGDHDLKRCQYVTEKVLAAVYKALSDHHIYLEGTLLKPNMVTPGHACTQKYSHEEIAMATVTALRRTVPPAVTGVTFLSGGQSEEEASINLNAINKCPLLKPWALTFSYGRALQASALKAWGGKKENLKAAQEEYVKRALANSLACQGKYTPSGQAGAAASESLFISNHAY
GAPDH counter: counter-screen for Giardia aldolase inhibitors: GAPDH coupling enzyme | shares compounds with Giardia FBPA inh-1 | GAPDH coupling enzyme counterscreen, biochemical, qHTS | Potency, µM (highest dose often 57.5 µM), inactives show at the top dose activity change, negative = inhibition, hits mostly inhibitors | actives 6% (n = 1,500) | AID 2795; also: potency is read from the fitted curve at half-maximal effect; nearly all actives have a fitted effect of over 55% in size
* marks the source's active call; other numbers are inactive results; ? = inconclusive; / = no result given; ! = not confirmed by another sample; [ ] = another dose, or the depositor's remark. Unless noted, calls follow the shape of the dose curve; as a rule, active = well fitted curve in the direction sought with a large enough effect; inconclusive = small, poorly fitted or top-dose-only effect, or another doubt; inactive = no such curve, though single readings can be large; an effect the other way counts as inactive or inconclusive. % is scaled to controls: 0 for no effect and ±100 for the full control effect.

SMILES	HCMV antiviral	Giardia FBPA inh-1	FMDV inh	Sm TGR inh	TbPYK inhibitor	RE007 growth inh	Giardia growth	Mammalian tox	Giardia FBPA inh-2	Rabbit FBPA inh	GAPDH counter
CCN1CCN(CC(=O)Nc2cc3c(cc2C(C)=O)OCO3)CC1	50	13µM*	7%	-12%	17%	4%	-1%[10.4 µM]	13%	-2%	3%	9%
COc1cccc(C(=O)Nc2nc3nc(C)c(C)c(=O)n3[nH]2)c1	-6	/	-11%	0%	-2%	/	/	/	/	/	/
Nc1c[n+](N2CCOCC2)no1	/	2%	-7%	/	1%	/	/	/	/	/	/
Cc1oc(-c2cccc(NC(=O)c3ccccn3)c2)nc1CNC(=O)c1ccc(C(F)(F)F)cc1	/	/	41%	/	/	/	/	/	/	/	/
CC(=O)c1ccc(-c2cc(F)cc3c2OC(CNC(=O)C(C)N2CCOCC2)C3)s1 (stereo not given)	/	/	-15%	/	/	/	/	/	/	/	/
Cc1ccc(SCCN2CCN(C)CC2)cc1	19	22µM*	11%	-24%	0%	14%	-8%[10.4 µM]	-5%	2%	4%	8%
O=C(C1CCCN(Cc2ccccc2F)C1)N1CCCCC1 (stereo not given)	47	13µM*	3%	-2%	24%	-13%	-3%[10.4 µM]	-6%	4%	12%	12%
Cc1ccc(NC(=O)Cn2c(=O)n(CCCCC(=O)NCCc3ccccc3)c(=O)c3ccccc32)c(C)c1	-4	/	0%	?	-2%	/	/	/	/	/	/
CCOc1ccc(CN2CCN(S(=O)(=O)c3ccc(NC(C)=O)cc3)CC2)cc1	-67*	16µM*	?	-10%	15%	-1%	?	1%	3%	7%	4%
CN(C)CCNC(=O)C(c1ccccc1)c1ccccc1	10	-6%	-13%	-29%	3%	14%	/	/	/	/	/
CC1=NN(c2ccccc2)C(=O)C1N=Nc1cccc(O)c1 (stereo not given)	211	10µM*	14%	-19%	2%	-26%	?	3%	4%	-3%	1%
COc1cc(=O)n2c(c1C(=O)N(C)Cc1nonc1C)CCN(Cc1ccccc1Cl)CC2	/	/	-14%	/	/	/	/	/	/	/	/
CN(C)S(=O)(=O)c1ccc(C(=O)Nc2nnc(-c3ccco3)o2)cc1	10	6.3µM*	11%	0%	4%	5%	8%[38.3 µM]	-17%	2%	1%	-8%
Clc1cccc(OCCn2ccnc2)c1	-21	35µM*	8%	0%	10%	7%	?	11%	11%	11%	18%
CC(C)c1ccc(CN2C(=O)C(n3ccc4ccccc43)c3cc(F)ccc32)cc1 (stereo not given)	3	/	/	/	/	/	/	/	/	/	/
COc1cccc(CNCCc2cccc(F)c2)c1OC	-3	?	5%	?	2%	7%	/	/	/	/	/
COc1cc(N=c2ssnc2Cl)cc(OC)c1OC	17	20µM*	?	?	?	-16%	-4%[10.4 µM]	5%	-28%	32µM*	-6%
O=C(CNCc1ccco1)Nc1cccc(S(=O)(=O)N2CCCCC2)c1	39	18µM*	17%	4%	-15%	1%	-4%[10.4 µM]	-7%	5%	0%	7%
CCOC(=O)C1CSCCS(=O)(=O)N1Cc1ccc(F)cc1 (stereo not given)	19	/	/	/	/	/	/	/	/	/	/
CCOC(=O)CSC1=C(C#N)C(C)C2=C(CCCC2=O)N1 (stereo not given)	12	16µM*	-3%	-30%	-1%	-7%	-12%[10.4 µM]	-12%	-8%	1%	6%
O=C(N/N=C/c1ccncc1)c1nc2ccccc2c(=O)[nH]1	11	11µM*	35%	0%	8%	1%	11%	24%	-9%	-17%	0%
Cc1nn(-c2ccccc2)c(C)c1/C=N/Nc1nc2ccccc2[nH]1	?	20µM*	?	-6%	-9%	-18%	14µM*	25µM*	8%	0%	-16%
COc1ccc(N2CCN(C(=O)CCc3c(C)nc4cc(-c5cccc(F)c5)nn4c3C)CC2)cc1	-37	/	-25%	-21%	6%	/	/	/	/	/	/
Nc1c(/C=C2/C=CC(=O)C(O)=C2)c(=O)nc2sc(CC(=O)N3CCCC3)nn12	0	7.9µM*	2%	-14%	0%	7%	0%	6%	-18%	?	0%
CCc1nnc(NC(=O)CN2CCCC(C)C2)s1 (stereo not given)	7	4µM*	-4%	5%	-1%	6%	-8%[10.4 µM]	16%	3%	4%	15%
SMILES	HCMV antiviral	Giardia FBPA inh-1	FMDV inh	Sm TGR inh	TbPYK inhibitor	RE007 growth inh	Giardia growth	Mammalian tox	Giardia FBPA inh-2	Rabbit FBPA inh	GAPDH counter
Cc1cc(-c2ccco2)c(C#N)c2nc3ccccc3n12	-30	1.3µM*	4%	28µM*	1%	-19%	-19%[38.3 µM]	-29%	?	?	?
Cc1cc(C)nc(S[C@@H]2C[C@@H](C(=O)N3CCCN(C)CC3)N(Cc3cc(F)ccc3F)C2)n1	/	/	-4%	/	/	/	/	/	/	/	/
Cc1ccccc1C(=O)c1cccn1CC(=O)NCCCN1CCc2ccccc2C1	-19	16µM*	-26%	-20%	-16%	-6%	?	-12%	9%	10%	6%
Cc1cccc(OCc2nn[nH]n2)c1C	68	14µM*	13%	8%	2%	3%	26%	-4%	4%	13%	16%
CCOc1cc2[nH]c(=O)n(CCCC(=O)N3CCN(c4ccc(OC)cc4)CC3)c(=O)c2cc1OCC	-1	/	?	8%	2%	/	/	/	/	/	/
COC(=O)CCCC1=CC2=C(c3ccccc3)C(=O)C(C)(OC(=O)C3CCCC3)C(=O)C2=CN1Cc1ccccc1 (stereo not given)	/	-6%[12.9 µM]	/	/	/	/	/	/	/	/	/
Nn1c(C2COc3ccccc3O2)n[nH]c1=S (stereo not given)	-39	6.3µM*	2%	13%	-10%	-16%	-15%[38.3 µM]	-4%	?	?	?
Cc1ccc(C(=O)Nc2nnc(S(=O)(=O)N3CCOCC3)s2)cc1	-5	18µM*	-9%	-25%	0%	6%	?	1%	?	?	25µM*
